Experiment: small-molecule microarray binders of probe aDKK1, primary screen, biochemical, biotinylated probe, 635/667 nm fluorescence (AID 1099);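 also: score merges 667nm spot fluorescence with signal to noise across triplicate slides; reference of the scale not given here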
Conditions: higher = more signal

Row | SMILES | composite z-score
1 | O=C1O[C@@H](c2ccccc2)[C@@H](c2ccccc2)N2[C@@H](c3ccc(O)cc3)[C@]3(C(=O)Nc4ccccc43)[C@@H](C(=O)Nc3nc4ccccc4s3)[C@H]12 | -0.111
2 | C=C(COC)/C(=C/C[C@@H](OC(=O)c1ccncc1)c1cccc(OCCO)c1)c1cnc2ccccc2c1 | 0.432
3 | O=C1O[C@@H](c2ccccc2)[C@@H](c2ccccc2)N2[C@@H](c3ccccc3OCCO)[C@]3(C(=O)Nc4ccc(C#CCCO)cc43)[C@@H](C(=O)N3CCN(c4ncccn4)CC3)[C@H]12 | -0.0415
4 | COC(=O)C[C@H]1O[C@]2(C(=O)N(C)c3ccccc32)[C@@H](C)[C@@H]1[Si](C)(C)c1ccc(C)cc1 | -0.276
5 | Cc1ccc(C(C)CC(O)C2C=CC3C(=O)N(c4ccccc4)C(=O)C3N2Nc2ccc(C(C)C)cc2)o1 (configuration not stated) | 1.14
6 | C[n+]1ccc(CCCO)cc1 | -0.0442
7 | C=C(COC)/C(=C/C[C@@H](OC(=O)c1ccncc1)c1ccc(CO)o1)c1cnc2ccccc2c1 | -0.182
8 | CCOC(=O)[C@H]1C/C=C/C[C@H](C(=O)OCC)C(=O)O[C@H]2[C@@H](OC)O[C@H](CO)[C@@H](OC(=O)CCc3ccccc3)[C@@H]2OC1=O | -0.41
9 | CCCCC(=C=CC[C@@H](O)c1ccc(OCCO)cc1)C[C@@H](O)COCc1ccccc1 | -0.338
10 | CCCc1cccc(=O)o1 | -0.161
11 | COCC(=C=CC[C@H](O)c1ccc(OCCO)cc1)C[C@H](O)COCc1ccccc1 | -0.199
12 | O=C(NC1CC1)[C@@H]1c2ccccc2C(=O)N(Cc2ccccc2)[C@H]1c1ccc(CO)cc1 | -0.474
